# About 83,000 compounds went through this panel and 20% of them were active in at least one assay; those are over-represented in the sample as a whole.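 For each line, cells grew in 96-well plates with the test compound present at a single concentration for 48 hours.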 Unmarked numbers belong to inactive results. Activity calls are given as the source filed them. Rule for the calls: active = growth percent below 10; inactive = the rest.
# Test system: HOP-92 NSCLC
# Assay: NCI-60 one-dose screen, 48 h (100 = growth as untreated, 0 = no growth, -100 = all killed)
# Conditions: 10 µM unless noted
row,SMILES,growth
1,O=C1CC(c2ccc(O)c(O)c2)Oc2cc(O)c([C@@H]3O[C@H](CO)[C@@H](O)[C@H](O)[C@H]3O)c(O)c21 (stereo partly drawn),113%
2,O=C(NCc1ccccc1)c1ccc2c(c1)NC(=O)[C@@H]1CCCN21,102%
3,CCc1ccc(OCc2ccccc2C(=O)Nc2ccc3nc(C)cc(N)c3c2)cc1,-87.2% (active)
4,CSc1cccc(NC(=O)Nc2nc3c(C)cccc3s2)c1,86.6%
5,COC(=O)[C@]1(C)CCC[C@]2(C)[C@H]3C[C@H]4C(C(C)C)=C[C@]3(CC[C@H]21)[C@@H]1C(=O)N(CCC#N)C(=O)[C@@H]14,81.1%
6,CC1=C(CCCOC(=O)NCCCl)C2=C(C)C3(CC3)[C@@](C)(O)C(=O)C2=C1,8.91% (active)
7,COc1ccc2[nH]c(-c3ccccc3)c(C=C(C#N)C#N)c2c1,-7.8% (active)
8,Cc1nn(-c2ccc(-c3ccc(OC(F)(F)F)cc3)cc2)c2nc(-c3ccccc3)nc(N)c12,66.4%
9,O=S(=O)(O)c1ccc(N=NSc2ccc3ccccc3c2)cc1,86.4%
10,O=c1c2ccccc2n(CC(O)CN2CCCC2)c2c(Br)cccc12 (stereo not drawn),90.2%
11,CS(=O)(=O)O[C@@H]1C(=O)N(c2cc3c4ccccc4ccc3c3ccccc23)[C@H]1c1ccc(F)cn1,57%
12,CC(C)(C)c1nn(-c2ccccc2)c2c1COCN2Cc1ccc(Cl)cc1,83.1%
13,Cc1cc(NC(=O)CNc2nc(Oc3ccc(F)cc3)nc(-c3ccc(F)cc3)n2)ccc1Cl,97.7%
14,CC(=O)c1cc2c(N)c(C(=O)Nc3ccccn3)sc2nc1C,75.2%
15,CCOC(=O)c1sc(/N=C2\NC(=O)/C(=C/c3ccc(N4CCN(C)CC4)cc3)S2)nc1C,108%
16,O=C(/C(=C/c1ccc([N+](=O)[O-])cc1)SCc1ccc(F)cc1)c1ccc(Cl)cc1,69.6%
17,Cc1cnc(-c2ccc(-c3ccc(NC(=O)Nc4c(F)cc(F)cc4F)cc3F)c3c2C(=O)NC3)[nH]1,70.8%
18,COc1ccc(Nc2cc(NC(=O)CNc3cc(OC)c(Cl)c(OC)c3Cl)ncn2)cc1,74.3%
19,Nc1n[nH]c2cccc(C#Cc3cccc(NC(=O)c4cc(N5CCOCC5)cc(C(F)(F)F)c4)c3)c12,34.1%

row,SMILES,growth
1,CC(C)(C)CC(C)(C)Cc1ccc(OCCOCC[N+](C)(C)Cc2ccccc2)cc1,-7.72% (active)
2,CCOCc1cc(C(C)(C)C)ccc1O,92.3%
3,C=C1C(=O)O[C@H]2[C@H]1CC/C(COC(=O)Nc1nc3ccccc3[nH]1)=C\CC[C@@]1(C)O[C@@H]21,50.4%
4,C=C(C)[C@@H]1CC[C@]2(C(=O)n3ccnc3)CC[C@]3(C)[C@H](CC[C@@H]4[C@@]5(C)CCCNC(C)(C)[C@@H]5CC[C@]43C)[C@@H]12,51.5%
5,C=C(C)[C@@H]1CC[C@]2(C(=O)O)CC[C@]3(C)[C@H](CC[C@@H]4[C@@]5(C)C[C@@H](CC#Cc6ccccc6C)C(=O)C(C)(C)[C@@H]5CC[C@]43C)[C@@H]12,38.1%
6,Clc1ccc2c(NCCCNC3CCCCC3)ccnc2c1,80.4%
7,CN(C)C(CNc1oc(-c2cccc3ccccc23)nc1C#N)c1ccco1 (stereo not drawn),94%
8,c1cc(CNC23CC4CC(CC(C4)C2)C3)cc(C[N+](Cc2cccc(CNC34CC5CC(CC(C5)C3)C4)c2)(Cc2cccc(CNC34CC5CC(CC(C5)C3)C4)c2)Cc2cccc(CNC34CC5CC(CC(C5)C3)C4)c2)c1 (stereo not drawn),32.8% [42 µM]
9,O=C1CCc2ccccc2N1,101%
10,Cc1cnc(SCc2ccc(Cl)cc2Cl)nc1Nc1ccc(Cl)c(Cl)c1,76%
11,COc1cc(C2=NN(C(C)=O)C(c3cccc(Nc4ccnc5cc(C(F)(F)F)ccc45)c3)C2)cc(OC)c1OC (stereo not drawn),25.3%
12,CCOC(=O)c1c(-c2ccc(O)cc2)c(C#N)c2c(C#N)c(N)nn2c1N,41.7%
13,CN(C)CCCn1c2c(c3cc(-c4ccco4)ccc3c1=O)C(=O)c1ccccc1-2,71.6%
14,Nc1cc(N)c(S(=O)(=O)O)cc1N=Nc1cc([N+](=O)[O-])ccc1O,89.4%
15,COc1cc(/C=N/Nc2nc(-c3ccc(F)cc3)c(C#N)c(N3CCOCC3)n2)ccc1O,80%
16,COc1cc(-c2csc(NC(=O)Nc3ccc(Cl)cc3)n2)cc(OC)c1OC,7.26% (active)
17,N#CCNc1ccc(C(=O)O)cc1,94%
18,CCOC(=O)c1ccc(Nc2ncnc3ccc(NC(=O)c4ccccc4)cc23)cc1,86.4%
19,COC(=O)/C=C/c1cc(OC(C)=O)c2c(c1)C(C(=O)OC)C(c1ccc(OC(C)=O)c(OC(C)=O)c1)O2 (stereo not drawn),33.7%

# Source: PubChem BioAssay (NCI)
